Source: PubChem BioAssay (NCI)
This is part of a sample that, as a whole, favours compounds with a hit. Of some 83,000 tested, about 20% had one in any assay.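 Cells were grown in 96-well plates and exposed to the test compound at a single concentration for 48 hours; results are reported as percent growth, with values below 10 considered active.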 The source made the active and inactive calls.

Assays:
Experiment in all cases: NCI-60 one-dose screen, 48 h (100 = growth as untreated, 0 = no growth, -100 = all killed)
Details in all cases: 10 µM unless noted
NCI-H23 lung = tested on: NCI-H23 lung
NCI-H226 lung = tested on: NCI-H226 lung
NCI-H322M lung = tested on: NCI-H322M lung
HOP-62 NSCLC = tested on: HOP-62 NSCLC
NCI-H460 lung = tested on: NCI-H460 lung
HOP-92 NSCLC = tested on: HOP-92 NSCLC
NCI-H522 lung = tested on: NCI-H522 lung
A549/ATCC NSCLC = tested on: A549/ATCC NSCLC
786-0 renal = tested on: 786-0 renal
COLO 205 colon = tested on: COLO 205 colon

Measured: growth

N#Cc1c(-c2cccc(Cl)c2)cc(-c2cccc(F)c2)[nH]c1=O
inactive: NCI-H23 lung 96.3% | NCI-H226 lung 95.1% | NCI-H322M lung 90.8% | HOP-62 NSCLC 93.4% | NCI-H460 lung 95.9% | HOP-92 NSCLC 55.3% | NCI-H522 lung 85% | A549/ATCC NSCLC 84.5% | 786-0 renal 90.3% | COLO 205 colon 109%

Nc1ccc2c(c1)c(N)nn2C(=O)Nc1ccc(Cc2ccccc2)cc1
inactive: NCI-H23 lung 82.1% | NCI-H226 lung 72.5% | NCI-H322M lung 81.2% | HOP-62 NSCLC 82.7% | NCI-H460 lung 44.5% | HOP-92 NSCLC 98.2% | NCI-H522 lung 88.3% | A549/ATCC NSCLC 52.3% | 786-0 renal 84.3% | COLO 205 colon 107%

O=C1CCc2c(sc3[nH]c(=S)n(-c4ccc(OC(F)(F)F)cc4)c(=O)c23)C1
inactive: NCI-H23 lung 14.1% | NCI-H226 lung 72.4% | NCI-H322M lung 90.5% | HOP-62 NSCLC 53.1% | A549/ATCC NSCLC 77.1% | 786-0 renal 99.8% | COLO 205 colon 99.2%
active: NCI-H460 lung 2.8% | HOP-92 NSCLC -10.3% | NCI-H522 lung 7.42%

O=c1[nH][n+](-c2ccc(Cl)cc2)no1
inactive: NCI-H23 lung 91.6% | NCI-H226 lung 87.2% | NCI-H322M lung 75.6% | HOP-62 NSCLC 82.7% | NCI-H460 lung 44.1% | HOP-92 NSCLC 95.1% | NCI-H522 lung 59.2% | A549/ATCC NSCLC 62.1% | 786-0 renal 61.2% | COLO 205 colon 77.9%

CC/C=C\C/C=C\C[C@H](O)C/C=C1/C(=O)C=C[C@@H]1C/C=C\CCCC(=O)O
active: NCI-H522 lung -22.8% | 786-0 renal -38.7%
inactive: NCI-H23 lung 61.8% | NCI-H226 lung 59.6% | NCI-H322M lung 53.4% | HOP-62 NSCLC 62.8% | NCI-H460 lung 31.8% | HOP-92 NSCLC 87.3% | A549/ATCC NSCLC 57.3% | COLO 205 colon 27%

OC(COc1ccccc1Cl)COc1ccccc1Cl
inactive: NCI-H23 lung 94.1% | NCI-H226 lung 95.3% | NCI-H322M lung 110% | HOP-62 NSCLC 117% | NCI-H460 lung 107% | HOP-92 NSCLC 102% | NCI-H522 lung 88.3% | A549/ATCC NSCLC 93.2% | 786-0 renal 103% | COLO 205 colon 112%

NC(=N\N=C/c1ccccc1[N+](=O)[O-])/C(N)=N\N=C/c1ccccc1[N+](=O)[O-]
inactive: NCI-H23 lung 104% | NCI-H226 lung 107% | NCI-H322M lung 146% | HOP-62 NSCLC 94% | NCI-H460 lung 104% | HOP-92 NSCLC 89% | NCI-H522 lung 89.3% | A549/ATCC NSCLC 114% | 786-0 renal 103% | COLO 205 colon 109%

COc1cc(C2CC(c3ccc(Nc4ccnc5cc(Cl)ccc45)cc3)=NN2C=O)cc(OC)c1OC (stereo not given)
active: HOP-92 NSCLC -3.68%
inactive: NCI-H23 lung 89.2% | NCI-H226 lung 102% | NCI-H322M lung 107% | HOP-62 NSCLC 84.4% | NCI-H460 lung 57.2% | NCI-H522 lung 71.7% | A549/ATCC NSCLC 72.4% | 786-0 renal 63.8% | COLO 205 colon 95.6%

COc1ccc(N=Nc2ccc(O)c(=O)cc2)cc1
active: NCI-H23 lung 2.37% | NCI-H226 lung 4.29% | NCI-H460 lung 2.64% | NCI-H522 lung 0.606% | A549/ATCC NSCLC 5.6%
inactive: NCI-H322M lung 25.2% | HOP-62 NSCLC 19.1% | HOP-92 NSCLC 19.4% | 786-0 renal 19.5% | COLO 205 colon 26.3%

Cc1ccc(-c2cc(-c3ccccc3C)[nH]c(=O)c2C#N)s1
inactive: NCI-H23 lung 92.4% | NCI-H226 lung 93.1% | NCI-H322M lung 79.1% | HOP-62 NSCLC 90.4% | NCI-H460 lung 98.7% | HOP-92 NSCLC 54% | NCI-H522 lung 87.5% | A549/ATCC NSCLC 87.9% | 786-0 renal 78.8% | COLO 205 colon 117%

COc1cc(-c2nn(-c3ccccc3)cc2-c2ccnc(NCCNS(=O)(=O)c3ccc(Cl)cc3)n2)ccc1Cl
inactive: NCI-H23 lung 47.4% | NCI-H226 lung 30.8% | NCI-H322M lung 68.8% | HOP-62 NSCLC 48% | NCI-H460 lung 19% | HOP-92 NSCLC 48.8% | NCI-H522 lung 42.2% | A549/ATCC NSCLC 13.3% | 786-0 renal 28.9% | COLO 205 colon 17.2%

Cc1cccc(NC(=O)CSc2nc3ccccc3[nH]2)c1
inactive: NCI-H23 lung 94.6% | NCI-H226 lung 92% | NCI-H322M lung 97% | HOP-62 NSCLC 88.7% | NCI-H460 lung 105% | HOP-92 NSCLC 88.4% | NCI-H522 lung 90.9% | A549/ATCC NSCLC 101% | 786-0 renal 103% | COLO 205 colon 110%

C[n+]1cc2cc(C(N)=O)[nH]c3c(=N)c(Cl)c(N)c1c23
inactive: NCI-H23 lung 56.6% | NCI-H226 lung 57.1% | NCI-H322M lung 80.5% | HOP-62 NSCLC 37.9% | NCI-H460 lung 23.8% | HOP-92 NSCLC 80% | NCI-H522 lung 35.2% | A549/ATCC NSCLC 26.3% | 786-0 renal 49.1% | COLO 205 colon 44.1%
